From PubChem BioAssay
Only some compounds are listed: those with a hit (about 3.6% of all), similar ones and a draw of the others.
MazEF act: activators of E. coli MazEF toxin-antitoxin RNase. FAM/BHQ RNA-DNA oligo cleavage fluorescence, 5 h. activation, % at 20 µM. AID 504720. 350,000 tested, 0.32% active; in the data active = activation above about 50%
Target sequence (P0AE70 whole entry, looked up): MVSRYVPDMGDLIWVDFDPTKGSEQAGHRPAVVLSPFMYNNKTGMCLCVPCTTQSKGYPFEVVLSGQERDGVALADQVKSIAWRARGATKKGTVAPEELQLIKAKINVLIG
BoNT-A LC inh2: inhibitors of Botulinum neurotoxin A light chain protease. multiplex microsphere protease substrate cleavage, flow cytometry. inhibition, % at 10 µM. 360,000 tested, 0.17% active; note: plate controls were buffer without enzyme for full effect and enzyme alone for no effect
Anthrax LF prot: inhibitors of Bacillus anthracis lethal factor protease; P15917; multiplex microsphere protease cleavage assay, LF; inhibition, % at 10 µM; 360,000 tested, 0.12% active; AID 588501; note: plate controls were buffer without enzyme for full effect and enzyme alone for no effect
Autofluor counter: counter-screen for toxin protease inhibitors: compound fluorescence; compound autofluorescence counterscreen, microsphere flow cytometry; stronger effect = higher value; fluorescence intensity (no concentration beside the values); 360,000 tested, 3.1% active; AID 624483; in the data active = fluorescence intensity above about 16000; inconclusive = no clear call, values can overlap the other calls
BoNT F protease: inhibitors of Botulinum neurotoxin F light chain protease; Multiplex microsphere protease cleavage assay, flow cytometry; inhibition, % at 10 µM; 360,000 tested, 0.22% active; in the data active = inhibition above about 35%, passing the limit was not always enough; inconclusive = no clear call, values can overlap the other calls; note: plate controls were buffer without enzyme for full effect and enzyme alone for no effect
Numbers without * were called inactive; ? = inconclusive; / = no result shown; + = active, no number. Cut-off read from the data, not from the text of the source, unless noted: active = inhibition above about 30%; inconclusive = no clear call, values can overlap the other calls; inactive = below that.

SMILES	MazEF act	BoNT-A LC inh2	Anthrax LF prot	Autofluor counter	BoNT F protease
Cc1nn(CCOc2ccccc2)c(=O)n1-c1ccccc1	-1.9	0.2	-3.9	22975*	-1.3
CC(=O)c1nc2ccccc2n1S(=O)(=O)c1ccc(C)cc1	11.0	1.5	2.8	16071	3.1
O=C(CN1C(=O)c2cccnc2C1=O)c1ccccc1	-4.1	-3.4	-0.2	20963*	-5.9
CC(=O)c1c(C)[nH]c(C(=O)OCC(=O)NCC(C)C)c1C	-1.7	-0.5	-3.0	4527	-2.9
N#Cc1cnn2c(=O)[nH]cnc12	4.5	0.3	5.0	3760	-4.0
C=CCn1c(O)c(C(C)=Nc2ccc(N(CC)CC)cc2)c(=O)[nH]c1=O	13.5	-1.3	-6.4	6132	-5.1
COC(=O)c1cc(N/C(N)=N/c2nc(C)cc(C)n2)cc(C(=O)OC)c1	-2.8	-0.6	-6.5	3938	-2.4
COc1ccccc1C/C(N)=N/OC(=O)COc1ccccc1C	2.2	-1.5	-1.2	6902	-22.6
CN(C)c1ccc(/C=C/c2ccc3c4ccccc4ccc3[n+]2-c2ccccc2)cc1	-10.5	62.4*	-62.2	1663	+
CCN(C[C@H]1N[C@@](CC)(C(=O)OC)[C@H]2C(=O)N(C)C(=O)[C@@H]12)C(=O)COC	6.6	-0.2	1.2	3764	-7.5
O=c1c2cc(N3CCOCC3)ccc2[nH]c(=S)n1CCN1CCCC1	10.4	0.3	-3.1	9787	-6.9
CCCNC(=O)C(Cc1ccccc1)NC(=O)c1cccc([N+](=O)[O-])c1 (stereo not given)	5.8	-0.2	-5.8	2965	3.0
COc1cc2c(C#N)c(N3CCN(C)CC3)nc(N)c2c(N)n1	/	1.1	-0.7	9711	-17.9
Cc1ccc(N(CC(=O)N2CCOCC2)S(C)(=O)=O)cc1C	-2.3	?	1.2	20113*	1.1
CC(C)(C)c1ccccc1OCC(=O)NCCC(=O)O	6.4	-2.6	-1.3	24308*	-3.9
COc1cc(CNCCCN2CCOCC2)cc(Cl)c1OCC(=O)NC(C)(C)C	7.2	-11.3	-4.5	4053	-16.3
Cc1cc(/C=N\NC(=O)CC(=O)NC2CCCCC2)c(C)n1-c1ccc(Cl)c(Cl)c1	-3.2	-2.7	-3.1	24080*	-3.8
COc1ccc(-c2nnc(SCC(=O)NCCc3ccccc3)o2)cc1	-4.4	-0.1	0.0	2963	3.8
O=C(Nc1cccc(Cl)c1)c1ccc(F)c(S(=O)(=O)NCc2ccc3c(c2)OCO3)c1	-16.2	-0.5	-1.9	2424	-2.2
Cc1ccccc1NC(=O)c1c(F)c(F)c(F)c(F)c1F	-5.8	-0.7	-3.4	16318*	-5.1
OC(CNCCN1CCNCC1)Cc1ccccc1 (stereo not given)	8.5	0.0	-5.1	3154	-16.0
COc1ccc(C2SCC(=O)Nc3c2c(=O)[nH]n3C2CCCCCC2)cc1OC (stereo not given)	-6.6	?	-8.8	18575*	2.6
O=C(NC12CCC(O)C(SC1)/C2=N/O)c1ccccc1 (stereo not given)	-2.3	4.3	-10.9	19906*	7.4
Cc1cc(C(=O)CSc2nc3ccccc3c(=O)[nH]2)c(C)n1CC1CCCO1 (stereo not given)	0.1	-0.4	-4.2	4355	-4.4
N#CC1=C(N)N(c2ccccc2)C2=C(C(=O)CCC2)C1c1ccsc1 (stereo not given)	6.7	0.0	0.9	16252*	-3.2
SMILES	MazEF act	BoNT-A LC inh2	Anthrax LF prot	Autofluor counter	BoNT F protease
Cc1cc(C(=O)Nc2cccnc2)cs1	4.1	1.5	2.4	23010*	1.4
N#CC1=C(N)Oc2c(ccc3ccccc23)C1c1cccs1 (stereo not given)	59.1*	/	/	/	/
Cc1nn(Cc2ccc(Cl)cc2)c(=O)n1N(C)c1ncc(C(F)(F)F)cc1Cl	2.3	-0.1	-4.6	4712	-20.0
CCn1c(=O)cc(NC2=NCC(C)CN2c2cccc(Cl)c2)n(C)c1=O (stereo not given)	4.1	?	-8.5	19894*	2.0
Cc1ccsc1C(=O)Nc1ccccc1N1CCOCC1	3.7	4.1	-5.0	18871*	4.4
CCSc1ccc(C(=O)Nc2cccc(C)n2)cc1[N+](=O)[O-]	-8.4	-1.4	2.2	2606	-5.7
COc1ccc(S(=O)(=O)NCCSCc2ccco2)cc1OC	-7.0	0.2	0.1	4310	-16.4
COc1ccc(S(=O)(=O)N2Cc3ccccc3CC2C(=O)Nc2nccs2)cc1OC (stereo not given)	11.1	-0.2	0.5	3663	7.9
N#Cc1cc(Cl)c(N2CCOCC2)cc1C#N	3.6	-0.3	-2.4	4652	-11.5
CCOCCCNC(=O)c1c(C)[nH]c(C(=O)OCC)c1C	-1.0	0.0	-2.3	16166*	-2.5
O=C(Nc1cccc(Cl)c1)C1CCCN(C2=NS(=O)(=O)c3ccccc32)C1 (stereo not given)	5.8	1.1	-3.4	6149	3.7
Cc1ccc(C(=O)N2CCN(c3ccc(N4CCOCC4)nn3)CC2)cc1	3.5	4.5	-3.3	4117	7.9
COc1ccc(C(C)C)cc1S(=O)(=O)Nc1ccc(Cl)cn1	-8.5	?	-1.9	22386*	-3.2
O=C(NCc1ccccc1)c1csc2c1CCCC2	-1.2	0.0	0.9	2622	-1.0
COn1c(SCc2ccccc2)nc2ccccc2c1=O	-1.2	-4.6	-2.3	5829	-31.1
N#CCc1ccc(NS(=O)(=O)c2cccs2)cc1	4.0	-1.2	-2.2	16560*	-3.4
Nc1oc2ccccc2c(=O)c1-c1ccc2c(c1)OCO2	17.0	-2.4	22.5	4061	-7.4
COc1ccc(C(=O)CC(Nc2ccc([N+](=O)[O-])cc2)c2ccc(OC)cc2)cc1 (stereo not given)	6.3	-1.9	-1.5	24070*	-4.5
CN(CC(=O)O/N=C(\N)c1ccccn1)S(=O)(=O)c1ccccc1	4.6	2.6	-4.9	19036*	1.3
CC(C)(C)SCCNC(=O)CN(c1ccc(F)c(Cl)c1)S(C)(=O)=O	-8.5	0.7	1.0	23547*	-2.4
CN1CCN(/C=N/c2c(C#N)cnn2Cc2ccccc2)CC1	7.4	?	-5.2	20606*	-2.6
COc1ccc(S(=O)(=O)NNS(=O)(=O)c2ccc(OC)c(OC)c2)cc1OC	/	0.0	5.1	6064	1.8
Cc1ccc(NC(=O)CSc2nnc(-c3ccncc3)n2C)cc1C	1.1	?	-3.4	20661*	-5.9
O=C(CNc1ccccc1)N/N=C/c1ccc([N+](=O)[O-])o1	-7.2	-2.6	-1.4	24670*	-6.8
CC(C)(Oc1ccc(Cl)cc1)C(=O)NCc1ccncc1	-0.5	-0.4	-3.7	20771*	-1.2
CCOC(=O)C1CCN(Cc2cn[nH]c2-c2ccccc2)CC1	11.3	-1.1	2.8	20102*	-2.0
COc1ccc(C=O)c(-c2c(-c3ccccc3OC)sc3ccccc23)c1	/	0.0	-6.0	5744	1.7
CCOc1ccc(CCNc2nc3c(c(=O)n(C)c(=O)n3C)n2CC)cc1OCC	1.0	?	0.6	16756*	-2.4
